# In PMC5540273 (PLoS ONE, 2017):
# What was measured:
# Conditions in all cases: concentration: 1 μM, replicates: in singlicate; n = 1
# [1] = system: T1, VPS34
# T1 construct: gene PIK3C3
# [2] = system: VRK2
# [3] = system: WEE1
# [4] = system: WEE2
# [5] = system: WNK1
# [6] = system: WNK2
# [7] = system: WNK3
# [8] = system: WNK4
# [9] = system: T2, YANK1
# T2 construct: gene STK32A
# [10] = system: T3, YANK2
# T3 construct: gene STK32B
# 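Also: KINOMEscan kinase panel screen.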
Compound,%Inh [1],%Inh [2],%Inh [3],%Inh [4],%Inh [5],%Inh [6],%Inh [7],%Inh [8],%Inh [9],%Inh [10]
Cc1nnc(-c2ccc3occ(-c4ccc(C(C)O)cc4)c3c2)o1 (stereo not drawn),18%,0%,8%,7%,0%,0%,0%,0%,5%,2%
O=c1cc(N2CCOCC2)nc2n(Cc3cccc4ccccc34)ccn12 [GSK2333389],98%,0%,13%,12%,2%,0%,0%,0%,1%,0%
COc1cc(Nc2nccc(N3CCC(NC(=O)c4cccc(NC(C)=O)c4)C3)n2)cc(OC)c1OC (stereo not drawn) [GSK1379754],35%,0%,4%,1%,6%,0%,14%,0%,0%,0%
Cc1cccc(-c2nc(-c3ccc(S(C)(=O)=O)cc3)sc2-c2ccncc2)c1,12%,0%,0%,7%,0%,0%,0%,0%,0%,23%
COCCNC(=O)c1ccc(-c2cc(C(=O)NC3CC3)cc(F)c2C)cc1 [GW868318],9%,37%,3%,5%,31%,0%,23%,21%,1%,25%
Fc1ccc(-c2ncn(CCCN3CCOCC3)c2-c2cccnc2)cc1 [SB-211743],0%,20%,0%,0%,8%,0%,0%,0%,0%,0%
COc1cc2c(cc1OC[C@@H](O)CO)ncc1c3ccc(C#N)cc3[nH]c21,0%,9%,0%,0%,1%,0%,2%,0%,19%,0%
O=C(NOCC1CC1)c1ccc(F)c(F)c1Nc1ccc(I)cc1Cl,0%,0%,0%,0%,0%,0%,0%,0%,6%,0%
Cl.Oc1cccc(Nc2ccnc3cc(-c4ccncc4)ccc23)c1 [GW494601],34%,6%,10%,7%,0%,13%,41%,46%,33%,12%
CC(C)Oc1ccc2c(-c3ccnc(Nc4ccc(N5CCN(C)CC5)cc4)n3)cnn2n1 [GW696155],96%,8%,30%,0%,12%,42%,52%,31%,0%,0%
Cl.Nc1ncnc2occ(-c3ccc(NC(=O)Nc4cc(C(F)(F)F)ccc4F)cc3)c12 [SB-707548],5%,0%,10%,6%,4%,11%,28%,13%,0%,17%
CCCCCc1nc2c(N)ncnc2n1CCCCC [SKF-97255],0%,0%,0%,3%,7%,0%,0%,0%,0%,12%
Cc1c(Cn2c(C)nn3c(=O)cc(N4CCOC(C)C4)nc23)cccc1C(F)(F)F (stereo not drawn) [GSK2344444],48%,0%,10%,0%,4%,0%,2%,0%,0%,0%
CN(C(=O)c1ccc(-c2cc(-c3c[nH]nc3-c3ccccn3)ccn2)cc1)C1CCOCC1 [GW810083],24%,100%,0%,22%,0%,0%,0%,0%,0%,0%
O=C(NCCCN1CCOCC1)c1cccc(Nc2nccc(Nc3ccc(Oc4ccccc4)cc3)n2)c1 [GW663929],0%,17%,31%,0%,11%,14%,33%,0%,0%,0%
COc1cc2c(cc1OCCN1CCN(C)CC1)ncc1c3ccc(C#N)cc3[nH]c21,0%,0%,24%,3%,0%,0%,0%,0%,0%,0%
COc1ccc(S(=O)(=O)NC2CCN(c3cc(C)nc(Nc4cccc(C#N)c4)n3)CC2)cc1.O=C(O)C(F)(F)F [GSK1653539],0%,0%,17%,6%,15%,0%,38%,12%,4%,0%

Compound,%Inh [1],%Inh [2],%Inh [3],%Inh [4],%Inh [5],%Inh [6],%Inh [7],%Inh [8],%Inh [9],%Inh [10]
Cc1nnc(-c2ccc3ncc(-c4ccc(S(C)=O)cc4)n3c2)o1 (stereo not drawn),27%,0%,0%,13%,0%,1%,0%,7%,0%,0%
C[C@@H](Oc1cc(-n2cnc3ccc(NC(=O)NC(C)(C)C)cc32)sc1C(N)=O)c1ccccc1Cl [GSK346294],0%,5%,5%,12%,14%,25%,33%,0%,0%,0%
CN(C1=C(c2ccccc2)C(=O)NC1=O)c1ccccc1 [SB-334860],0%,8%,13%,0%,8%,28%,17%,1%,0%,15%
Fc1ccc(-c2ncn(CCCN3CCOCC3)c2-c2ccccn2)cc1 [SB-211742],20%,0%,21%,11%,0%,0%,5%,0%,0%,0%
COc1cc2ncn(-c3cc(OCc4sccc4Cl)c(C(N)=O)s3)c2cc1OC [GSK448459],60%,5%,4%,5%,19%,45%,60%,31%,11%,0%
O=C1Cc2cc(Nc3nc(NCc4cccc(S(=O)(=O)C(F)(F)F)c4)ncc3C(F)(F)F)ccc2N1,0%,23%,0%,0%,0%,6%,0%,0%,0%,0%
Cc1ccc(NC(=O)c2ccnc(N3CCN(C)CC3)c2)cc1-c1ccc(C(=O)NCC2CC2)cc1 [GW775604],0%,17%,0%,0%,0%,0%,0%,0%,0%,1%
Cn1ccc2ncnc(Oc3ccc(NC(=O)Nc4ccncc4)c(Cl)c3)c21,0%,0%,0%,0%,0%,0%,0%,0%,0%,5%
COc1ccc(Nc2nccc(N3CCC(NC(=O)Nc4cc(C)ccc4C)C3)n2)cc1 (stereo not drawn) [GSK1379741],0%,0%,14%,0%,7%,59%,18%,40%,0%,0%
CCc1ccnc(/C=C/c2n[nH]c3cc(Sc4ccccc4C(=O)NC)ccc23)c1,6%,13%,0%,0%,0%,39%,0%,0%,0%,0%
Cc1nnc(-c2ccc(C)c(-c3ccc(C(=O)Nc4ccc(NS(C)(=O)=O)cc4)cc3)c2)o1 [GW702865],0%,0%,17%,0%,0%,1%,35%,26%,6%,0%
COC(=O)Nc1nc2cc(Oc3ccc(NC(=O)Nc4cc(F)ccc4F)cc3)ccc2[nH]1.Cl [GW701424],0%,30%,1%,9%,12%,0%,48%,58%,0%,0%
O=c1cc(N2CCOCC2)nc2n(Cc3cccc(F)c3)ccn12 [GSK2297430],93.9%,0%,0%,9%,0%,12%,8%,3%,7%,14%
Nc1nccc(-c2c(-c3ccc(F)cc3)ncn2C2CCN(CC(F)(F)F)CC2)n1 [SB-236560],58%,31%,0%,0%,0%,17%,35%,0%,22%,0%
N#Cc1c(N2CCOCC2)sc(-c2ccn[nH]2)c1-c1ccc(Cl)cc1,86%,35%,0%,0%,0%,4%,14%,34%,0%,0%
O=C(NCCNc1ccnc(Nc2ccc(F)cc2)n1)c1cc2ccccc2s1 [GSK1379874],16%,0%,38%,5%,0%,0%,16%,39%,0%,0%
